Broadly, the AC50 is the concentration at which the activity in the assay is half-maximal.

These results are taken from PubChem BioAssay (EPA / NIEHS).

Experiment [1] in a line: CEETOX_H295R_OHPROG_noMTC: CeeTox H295R High-throughput Steroidogenesis Assay for OH-Progesterone (OHPROG), maximum tolerated concentration (MTC) filtered results only (AID 2283914). The conditions noted are these: actives raise or lower the signal. The method in brief:
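Forskolin 10 uM, 48 h prestim → test cmpd in DMSO (0.1% final), 48 h → medium MTBE extraction → LC-MS/MS quant of 17alpha-OH-progesterone. Bidirectional fit vs DMSO; no MTT-based MTC filtering.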

Experiment [2] is described as follows: CEETOX_H295R_ANDR_noMTC: CeeTox H295R High-throughput Steroidogenesis Assay for Androstenedione (ANDR), maximum tolerated concentration (MTC) filtered results only (AID 2283915). The conditions noted are these: actives raise or lower the signal. The method in brief:
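H295R cells, passage 10 or below, prestimulated 48 h with 10 uM forskolin, then exposed 48 h to chemical in 0.1% DMSO. Medium androstenedione extracted with MTBE, quantified by HPLC-MS/MS; concentrations not MTC-filtered; bidirectional fit versus DMSO.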

The nature of experiment [3]: CEETOX_H295R_CORTISOL_noMTC: CeeTox H295R High-throughput Steroidogenesis Assay for Cortisol, maximum tolerated concentration (MTC) filtered results only (AID 2283916). The conditions noted are these: actives raise or lower the signal. The method in brief: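 Cortisol secretion measured by LC-MS/MS after 48 h chemical treatment (final 0.1% DMSO) of forskolin-primed (10 uM, 48 h) H295R cells; gain or loss fitted relative to DMSO, without maximum-tolerated-concentration filtering.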

Experiment [4] is described as follows: CEETOX_H295R_CORTIC_noMTC: CeeTox H295R High-throughput Steroidogenesis Assay for Corticosterone (CORTIC), maximum tolerated concentration (MTC) filtered results only (AID 2283917). The conditions noted are these: actives raise or lower the signal. A digest of the protocol: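 Following OECD 456 with minor changes, H295R cultures received 10 uM forskolin for 48 h, then test chemical at 0.1% DMSO for 48 h. Media steroids were extracted and measured by LC-MS/MS.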

Experiment [5] can be described thus: CEETOX_H295R_DOC_noMTC: CeeTox H295R High-throughput Steroidogenesis Assay for DOC, maximum tolerated concentration (MTC) filtered results only (AID 2283918). The conditions noted are these: actives raise or lower the signal. The method in brief: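 11-Deoxycorticosterone secreted by human adrenal H295R cells quantified by HPLC-MS/MS after 48 h chemical exposure (0.1% DMSO), following 48 h 10 uM forskolin prestimulation. Concentrations not filtered by MTT-derived MTC; bidirectional fitting.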

The nature of experiment [6]: CEETOX_H295R_ESTRADIOL_noMTC: CeeTox H295R High-throughput Steroidogenesis Assay for Estradiol, maximum tolerated concentration (MTC) filtered results only (AID 2283919). The note with it: actives raise or lower the signal. The method in brief:
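H295R human adrenal cells pre-stimulated 48 h with 10 uM forskolin, then exposed 48 h to chemical (0.1% DMSO final). Estradiol in medium measured by HPLC-MS/MS after MTBE extraction and dansyl derivatization; bidirectional fit versus DMSO, concentrations not MTT-filtered.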

Experiment [7] in a line: CEETOX_H295R_PROG_noMTC: CeeTox H295R High-throughput Steroidogenesis Assay for Progesterone (PROG), maximum tolerated concentration (MTC) filtered results only (AID 2283920). The conditions noted are these: actives raise or lower the signal. As for the experimental part: CEETOX_H295R is a cell-based, multiplexed-readout assay that uses H295R, a human adrenal gland cell line, with measurements taken at 48 hours after chemical dosing in a 96-well plate.CEETOX_H295R_PROG_noMTC is one of 12 assay component(s) measured or calculated from the CEETOX_H295R assay (11 hormones and 1 viability assay). It is designed to make measurements of hormone induction, a form of inducible reporter, as detected with absorbance signals by HPLC-MS-MS technology. The concentrations for these components have not been pre-filtered for the maximum tolerated concentration (MTC) based on the MTT assay (_noMTC).Data from the assay component CEETOX_H295R_PROG_noMTC was analyzed into 1 assay endpoint. This assay endpoint, CEETOX_H295R_PROG_noMTC, was analyzed with bidirectional fitting relative to DMSO as the negative control and baseline of activity. […]
Cell culture and media preparation procedures were conducted in accordance with OECD Test No. 456 guidelines, with minor modifications. […] For steroid quantification, media samples were shipped to OpAns, LLC (Durham, NC) on dry ice, and samples were thawed to room temperature prior to liquid-liquid extraction. […] Steroid hormones were separated by HPLC, eluted using a reverse phase C18 gradient with electrospray positive ionization, followed by quantification by tandem mass spectrometry (MS/MS). […]

Experiment [8] is described as follows: CEETOX_H295R_ESTRONE_noMTC: CeeTox H295R High-throughput Steroidogenesis Assay for Estrone, maximum tolerated concentration (MTC) filtered results only (AID 2283921). The note with it: actives raise or lower the signal. A digest of the protocol: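 H295R cells prestimulated 48 h with 10 uM forskolin, then exposed 48 h to chemical in 0.1% DMSO; medium estrone measured by HPLC-MS/MS after MTBE extraction and dansyl derivatization, fitted bidirectionally versus DMSO without MTT-based MTC filtering.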

The nature of experiment [9]: CEETOX_H295R_TESTO_noMTC: CeeTox H295R High-throughput Steroidogenesis Assay for Testosterone (TESTO), maximum tolerated concentration (MTC) filtered results only (AID 2283924). The note with it: actives raise or lower the signal. A digest of the protocol: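 H295R cells prestimulated 48 h with 10 uM forskolin, then exposed 48 h to chemicals in 0.1% DMSO final. Testosterone in medium quantified by MTBE extraction and HPLC-MS/MS; bidirectional fit versus DMSO, concentrations […] filtered by MTT-based maximum tolerated concentration.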

In another experiment the target is PGR (gene 5241) (UniProt P06401). The experiment can be described thus: TOX21_PR_BLA_Followup_Antagonist_ratio: Tox21 HEK293 Progesterone Receptor (PR) Antagonism Beta-lactamase Follow-Up Assay, Ratio (AID 2283934; active = hit-call score of the fitted dose curve at least 0.9, where 1 is the maximum). A digest of the protocol: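 HEK293T PR-UAS-bla, 2% CS-FBS; 6 hr plating, then cpd + R5020 (1 nM final), 16 hr 37C/5% CO2. B/G FRET substrate 2 h RT. Ratio ch2/ch1 vs DMSO; CellTiter-Glo viability multiplexed, autofluorescence checked.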
PGR (gene 5241), sequence (P06401 whole entry, looked up): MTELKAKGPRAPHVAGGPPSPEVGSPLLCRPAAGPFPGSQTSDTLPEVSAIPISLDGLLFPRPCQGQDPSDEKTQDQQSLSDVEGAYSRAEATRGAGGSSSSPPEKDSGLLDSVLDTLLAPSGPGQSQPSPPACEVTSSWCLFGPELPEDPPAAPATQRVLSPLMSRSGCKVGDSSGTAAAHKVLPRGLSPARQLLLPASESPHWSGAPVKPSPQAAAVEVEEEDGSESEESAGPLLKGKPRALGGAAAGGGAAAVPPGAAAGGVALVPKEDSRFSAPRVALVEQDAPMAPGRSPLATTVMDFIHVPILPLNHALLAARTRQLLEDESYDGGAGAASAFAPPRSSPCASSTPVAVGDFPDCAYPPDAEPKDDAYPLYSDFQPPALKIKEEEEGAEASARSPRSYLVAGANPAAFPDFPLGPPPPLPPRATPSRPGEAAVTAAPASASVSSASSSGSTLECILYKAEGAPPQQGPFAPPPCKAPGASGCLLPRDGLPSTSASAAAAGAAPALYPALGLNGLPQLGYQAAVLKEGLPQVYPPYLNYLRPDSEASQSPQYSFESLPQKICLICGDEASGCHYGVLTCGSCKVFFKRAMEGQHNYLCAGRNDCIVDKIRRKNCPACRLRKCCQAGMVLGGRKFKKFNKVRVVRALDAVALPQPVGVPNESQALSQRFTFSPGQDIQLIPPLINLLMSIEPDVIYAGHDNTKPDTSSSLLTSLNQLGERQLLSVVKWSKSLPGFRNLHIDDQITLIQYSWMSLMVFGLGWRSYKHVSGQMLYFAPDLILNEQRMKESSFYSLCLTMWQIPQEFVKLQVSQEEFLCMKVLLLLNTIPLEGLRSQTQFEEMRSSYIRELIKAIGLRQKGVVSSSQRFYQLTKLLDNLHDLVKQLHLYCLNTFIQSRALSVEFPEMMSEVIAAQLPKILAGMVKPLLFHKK

Activity calls are given as the source filed them. Rule for the calls, unless noted: active = hit-call score of the fitted dose curve at least 0.9, where 1 is the maximum; inactive = score below 0.9.

Take `C/C=C/C(=O)C1=C(C)CCCC1(C)C`: the concentration at half-maximal activity (AC50) was 37.1 µM (active) in experiment [1], 31.3 µM (active) in experiment [2], 12.2 µM (active) in [5] and 10.6 µM (active) in experiment [7]. In addition, the result in experiment [3], in experiment [4], in experiment [6], in experiment [8] and in [9] was inactive.
With `C[C@]12CC[C@@H]3c4ccc(O)cc4CC[C@H]3[C@@H]1CC[C@@H]2OC(=O)CCC1CCCC1`, the AC50 with PGR (gene 5241) is 1.01 µM (active).
For the molecule `C[C@]12CC[C@@H]3c4ccc(O)cc4CC[C@H]3[C@@H]1C[C@@H](O)[C@@H]2O`, in the experiment with PGR (gene 5241), the half-maximal activity concentration (AC50) is 17.1 µM (active).
